{"source": "the supplement of paper PMC10503962"}
{"test_system": "Trichuris muris adult worms", "assay": "mean motility score (Paragon pixel variance) of adult worms (arbitrary units); higher = more motile worms, i.e. less anthelmintic effect; extreme values may be limits of the assay", "conditions": "100 µM; 24 h", "procedure,_shortened": "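Films of 200 frames spaced 100 ms apart were taken on an automated phenotyping platform after worms had spent 24 h at 37°C and 5% CO2. Those worms were single adult Trichuris muris from infected NOD SCID mice, each in a 96-well plate well with 100 μL RPMI-1640 plus antibiotics and drug at 100 μM (1% v/v DMSO). Paragon pixel-variance analysis produced the motility score, averaged over replicate wells. Testing used three worms in three wells per drug across three separate occasions, with vehicle and positive controls.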"}
{"molecule": "CN1CCN(CCOc2cc(OC3CCOCC3)c3c(Nc4c(Cl)ccc5c4OCO5)ncnc3c2)CC1", "note": "[saracatinib]", "mean motility score": 1640}
{"molecule": "CC(=O)OC(C)C[N+](C)(C)C.[Cl-]", "note": "(centres undefined) [methacholine chloride]", "mean motility score": 2220}
{"molecule": "Clc1ccc2c(c1)C(N1CCNCC1)=Nc1ccccc1O2", "note": "[amoxapine]", "mean motility score": 804}
{"molecule": "CNCc1ccc(-c2[nH]c3cc(F)cc4c3c2CCNC4=O)cc1", "note": "[rucaparib]", "mean motility score": 1130}
